# Results taken from ChEMBL document CHEMBL3988442, “University of Dundee, Small-Polar-MMV Screening Library” (2021).
# The whole screen tested about 66,000 compounds, of which about 960 (1.5%) showed an effect of 50% or more. For the sample, strong results were picked, then their nearest neighbours and some compounds at random.
# Test system: Trypanosoma brucei
# Test: Trypanosoma brucei 72 hour study
# Format: functional, organism-based
# Set-up: scale not given: in the data most compounds retested in dose-response had high values
structure (smiles),measurement,setting,value
CCOCCC(=O)N1CCc2cccc(S(=O)(=O)N3CCOCC3)c2C1,Percent Effect,"30 µM, 30.03 µM",-15.51%
CS(=O)(=O)c1ccccc1NCc1ccc(Cn2ccnc2)cc1,Percent Effect,"30 µM, 30.03 µM",-15.33%
CN(Cc1ccccn1)C1CC2(CCN(Cc3cccnc3)CC2)C1.O=C(O)C(F)(F)F.O=C(O)C(F)(F)F.O=C(O)C(F)(F)F,Percent Effect,"30 µM, 30.03 µM",-16.66%
CCCNCc1ccc(OCc2ccc3c(c2)OCCO3)cc1.Cl,Percent Effect,"30 µM, 30.03 µM",56.18%
CNCc1ccc(OCc2ccc3c(c2)OCCO3)cc1.Cl,Percent Effect,"30 µM, 30.03 µM",-35.77%
CCNCc1ccc(OCc2ccc3c(c2)OCCO3)cc1.Cl,Percent Effect,"30 µM, 30.03 µM",-18.34%
Cc1c(C(=O)N2CCCC(n3cccn3)C2)nnn1-c1ccccc1 (stereo not drawn),Percent Effect,10 µM,-41.06%
same,Percent Effect,"30.3 µM, […]",-3.586%
CNC(=O)CN1CCCC12CCN(Cc1c[nH]cn1)CC2.O=C(O)C(F)(F)F.O=C(O)C(F)(F)F,Percent Effect,"30 µM, 30.03 µM",-41.63%
Cc1ccc(-c2ccc(CC3NCCN(C)C3=O)cc2)cc1.Cl (stereo not drawn),Percent Effect,"30.3 µM, […]",-13.76%
CCOc1cc2c(cc1CNC(Cc1cccs1)c1nccs1)OCO2.Cl (stereo not drawn),Percent Effect,"30.3 µM, […]",-21.18%
CC(=O)NCC(=O)N1CCCC(C(=O)c2ccc(C(C)(C)C)cc2)C1 (stereo not drawn),Percent Effect,"30.3 µM, […]",-72.68%
CC1=CC[C@@H]2CN(C(=O)c3ccc(-c4nnn(C)n4)cc3)C[C@@H]2C1,Percent Effect,"30 µM, 30.03 µM",59.61%
Cc1cccc(OCC2CCCN(C(=O)CN(C)C3CCNCC3)C2)c1 (stereo not drawn),Percent Effect,"30 µM, 30.03 µM",6.222%
Cc1cccc(OCc2nnc(SCC3CCCN(C)C3)o2)c1 (stereo not drawn),Percent Effect,"30.3 µM, […]",-11.54%
Cc1cc(C(=O)NCc2cc(C)oc2C)no1,Percent Effect,"30 µM, 30.03 µM",-30.84%
CSc1ccc(C(CNC(C)=O)N2CCc3sccc3C2)cc1 (stereo not drawn),Percent Effect,"30.3 µM, […]",7.525%
CN1C(=O)CC[C@]12CC[C@@H](NCc1ccsc1)CC2.O=C(O)C(F)(F)F,Percent Effect,"30.3 µM, […]",8.729%
Cc1cc(NC(C)c2csc(C)n2)n2nc(C)c(C)c2n1 (stereo not drawn),Percent Effect,"30 µM, 30.03 µM",-27.53%
COC(=O)[C@H](CCSC)NC(=O)Cn1ccc2c(Cl)cccc21,Percent Effect,"30 µM, 30.03 µM",-28.3%
CC(C)c1nccc(CN(C)Cc2cnn(-c3ccccc3)c2)n1,Percent Effect,"30 µM, 30.03 µM",6.527%
CCCN1CCC(NC(=O)c2ccc(F)cc2I)CC1,Percent Effect,"30 µM, 30.03 µM",80.53%
CC1CCN(S(=O)(=O)c2cccnc2)c2ccccc2S1 (stereo not drawn),Percent Effect,"30 µM, 30.03 µM",80.08%
CC(C)(N)C(=O)N1CCC(c2nccnc2Oc2cccc(F)c2)CC1,Percent Effect,"30.3 µM, […]",6.584%
CC(C)C(=O)N1CC[C@H]2N(C)CC[C@@]2(C(=O)Nc2cccnc2)CC1.O=C(O)C(F)(F)F.O=C(O)C(F)(F)F,Percent Effect,"30.3 µM, […]",-93.75%
Cc1cccc(CN2CCO[C@@H]3CC(COc4ccccn4)C[C@H]32)n1.O=C(O)C(F)(F)F.O=C(O)C(F)(F)F (stereo partly drawn),Percent Effect,"30.3 µM, […]",-29.04%
CCC[C@@H]1CN(Cc2cc(C#N)n(C)c2C)C[C@H]1NS(C)(=O)=O,Percent Effect,"30 µM, 30.03 µM",0.9985%
Cc1nc(CN2CCCC(N(C)CC3CCCC3)C2)no1 (stereo not drawn),Percent Effect,"30.3 µM, […]",-21.28%
Cc1cccc(C2CCCN2Cc2nc(N)nc(N(C)C)n2)c1C (stereo not drawn),Percent Effect,"30 µM, 30.03 µM",100.5%
O=C(O)C(F)(F)F.O=C(c1cscn1)N1CCC2(CN(Cc3ccsc3)C2)C1,Percent Effect,"30 µM, 30.03 µM",-41.53%
CCOc1ccc(C(=O)N2CCCC(c3nccn3C)C2)cc1OCC (stereo not drawn),Percent Effect,"30 µM, 30.03 µM",-33.07%
CCOCC1CN(c2ccncn2)Cc2cnn(CC)c21.O=C(O)C(F)(F)F.O=C(O)C(F)(F)F (stereo not drawn),Percent Effect,"30 µM, 30.03 µM",24.08%
Cl.Cn1ccnc1CNC(=O)c1cncc(C2CCNCC2)n1,Percent Effect,"30.3 µM, […]",-8.849%
COC(=O)c1ccc2c(-c3ccnc(N[C@@H](C)CO)n3)c[nH]c2c1,Percent Effect,"30.3 µM, […]",47.11%
Cc1ncc2c(n1)CN(Cc1cccc3c1OCCO3)CC2,Percent Effect,"30 µM, 30.03 µM",-9.069%
Cc1nsc(C(=O)NCCCc2ccccc2)n1,Percent Effect,"30 µM, 30.03 µM",-6.915%
CN(C)c1ncc(C(=O)N2C[C@H]3C[C@H](Oc4ccccc4)C[C@H]3C2)cn1,Percent Effect,"30.3 µM, […]",8.214%
Cn1cc(C(=O)N2C[C@H]3C[C@H](Oc4ccccc4)C[C@H]3C2)cn1,Percent Effect,"30.3 µM, […]",8.793%
CCCc1noc(CS(=O)(=O)c2cccc(OC)c2)n1,Percent Effect,"30.3 µM, […]",58.74%
O=C(O)C(F)(F)F.O=C(O)C(F)(F)F.O=C(c1ccncc1)N1CCC2(CC1)CCN(Cc1ccccn1)C2=O,Percent Effect,"30 µM, 30.03 µM",-9.957%
O=C(N[C@H]1CC[C@@]2(CCC(=O)N2CC2CC2)CC1)c1cnccn1,Percent Effect,"30.3 µM, […]",-8.587%
Cc1ccc2nc(-c3nc4c([nH]3)CC(C)(C)CNC4=O)cn2c1,Percent Effect,"30 µM, 30.03 µM",106.8%
Cc1nnsc1C(=O)NCc1nn(C)c2c1CCCC2,Percent Effect,"30 µM, 30.03 µM",10.26%
O=C(Nc1cccnc1)NC1CCN(c2ccccc2OC(F)F)C1 (stereo not drawn),Percent Effect,"30 µM, 30.03 µM",-24.57%
CC(C)Nc1cc(-c2c[nH]nc2C2CCN(C(=O)C3CCC3)C2)ccn1 (stereo not drawn),Percent Effect,"30.3 µM, […]",100.4%
CC(C)c1nccn1CCCNC(=O)c1ccc(-c2cn[nH]c2)nc1,Percent Effect,"30 µM, 30.03 µM",3.874%
Cc1ccc(C(=O)N2C[C@@H](OCc3cccnc3)[C@H]3OCCC[C@@H]32)o1.O=C(O)C(F)(F)F,Percent Effect,"30 µM, 30.03 µM",5.646%
Fc1ccc(N2CCCN(c3ccc(Cn4ccnc4)cn3)CC2)cc1,Percent Effect,"30 µM, 30.03 µM",-16.3%
CCCc1cc(C(=O)N2CC(c3ccncc3)C2)ccn1,Percent Effect,"30.3 µM, […]",-10.84%
CN(c1ncnc2ccccc12)C1CCCN(c2cccnn2)C1 (stereo not drawn),Percent Effect,"30.3 µM, […]",-20.2%
CCCc1cc(C(=O)N2C[C@H]3CC=C(C)C[C@H]3C2)ccn1,Percent Effect,"30.3 µM, […]",56.41%
Cc1cc(C(=O)N2CC[C@@H](N(C)C)[C@@H]2Cc2ccccc2)no1.O=C(O)C(F)(F)F,Percent Effect,"30.3 µM, […]",3.974%
Fc1cccc(N2CCCC3(C2)CN(c2ncccn2)CCO3)c1.O=C(O)C(F)(F)F.O=C(O)C(F)(F)F (stereo not drawn),Percent Effect,"30 µM, 30.03 µM",-26.54%
